# The list is not random: actives were taken first. Their share in the collection is about 3.9%.
# D1 potentiator: enhances dopamine response at the human D1 receptor; HEK293 TREx D1 cells, calcium flux, dopamine EC20 potentiation; P21728; hit rate 0.036% among 360,000; potentiation, % at 10 µM; AID 504651; in the data active = potentiation above about 30%; note: 0% is about no effect
# Eya2 phos inh: inhibitors of human Eya2 phosphatase activity | O00167 | recombinant Eya2, OMFP fluorescence dephosphorylation (OMFP is methylfluorescein phosphate) | Potency, µM (top dose mostly 76.9 µM), inactives show top-dose activity, negative = inhibition, hits mostly inhibitors | hit rate 0.006% among 330,000; note: potency is the fitted concentration of half-maximal effect; % is set by controls: 0 for no effect and ±100 for the full control effect
# Target sequence (O00167 whole entry, looked up): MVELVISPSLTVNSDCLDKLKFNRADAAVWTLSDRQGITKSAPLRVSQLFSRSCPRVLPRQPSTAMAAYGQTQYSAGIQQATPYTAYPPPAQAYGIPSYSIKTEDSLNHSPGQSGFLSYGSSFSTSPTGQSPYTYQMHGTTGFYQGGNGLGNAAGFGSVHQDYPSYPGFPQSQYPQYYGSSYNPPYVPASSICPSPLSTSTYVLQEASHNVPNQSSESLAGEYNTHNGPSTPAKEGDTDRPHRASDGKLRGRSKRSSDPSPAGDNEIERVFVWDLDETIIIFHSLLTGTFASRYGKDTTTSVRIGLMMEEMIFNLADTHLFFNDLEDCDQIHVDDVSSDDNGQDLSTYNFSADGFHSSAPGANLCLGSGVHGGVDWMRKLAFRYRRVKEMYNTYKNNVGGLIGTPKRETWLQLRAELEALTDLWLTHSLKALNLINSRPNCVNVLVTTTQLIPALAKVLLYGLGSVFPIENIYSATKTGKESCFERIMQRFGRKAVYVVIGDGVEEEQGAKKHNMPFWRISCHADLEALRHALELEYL
#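 Eya2 (0.2 uM) preincubated 10 min at ambient with compound, then OMFP substrate added at 50 uM; 10 min reaction in 50 mM HEPES pH 7.5, 50 mM NaCl, 5 uM MgCl2, 0.05% BSA, 1 mM DTT. Fluorescence read at Ex 485/Em 525 nm.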
# USP2a block: blocks human ubiquitin-specific protease USP2a; O75604; USP2 core, Ub-CHOP2 coupled fluorogenic reporter, 485/531; Potency, µM (top dose mostly 38.3 µM), for the others: at the top dose activity change, negative = inhibition, actives largely listed as inhibitors; hit rate 0.01% among 330,000; AID 463254;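 note: potency is the fitted concentration of half-maximal effect; plate controls were DMSO wells for no effect and full inhibition by NEM control for full effect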
#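 USP2 core (10nM final) preincubated 30min RT with compound in 20mM Tris-HCl pH 8.0, 2mM CaCl2, 2mM beta-mercaptoethanol, 0.05% CHAPS; 25nM Ub-CHOP2 plus 25nM reporter substrate added, fluorescence (Ex485/Em531) read after 60min.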
# GALK inhibitor: inhibitors of human galactokinase | Potency, µM (titrated, usually from 57.5 µM), for inactives: top-dose activity change, negative = inhibition, most hits filed as inhibitors | hit rate 0.007% among 270,000 | Purified GALK, Kinase-Glo residual ATP luminescence | P51570 | AID 1868; note: potency is the fitted concentration of half-maximal effect; % is set by controls: 0 for no effect and ±100 for the full control effect
#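 Galactose (100 uM) and ATP (35 uM) were turned over by 5 nM GALK for 1 h at RT. Kinase-Glo Plus then converted the remaining ATP into a luminescent signal.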
# D1 ag: activates the human D1 dopamine receptor | P21728 | HEK293 T-REx D1 cells, calcium flux, agonist mode | activation, % at 2 µM | hit rate 1% among 360,000; in the data active = activation above about 30%; note: 0% is about no effect
#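 Tetracycline-induced HEK293 TREx D1 cells, force-coupled to calcium signalling, were dye-loaded with a no-wash calcium kit. Compound was pin-added after a 10 s baseline. Fluorescence was read kinetically at 1 cycle/s for 180 s, with calcium rises flagged as agonism.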
# D1 antag: antagonists of human D1 dopamine receptor; HEK293 TREx D1 cells, calcium flux, dopamine EC80; hits give low values; activity change, negative = inhibition, % at 10 µM; hit rate 3.2% among 360,000; AID 504652; in the data active = activity change below about -30%; note: % is set by controls: 0 for no effect and ±100 for the full control effect
#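 After overnight tetracycline induction at 30 C, force-coupled D1 HEK293 cells took up a no-wash calcium dye at room temperature. Compounds were added and monitored 180 s, and the response to EC80 dopamine was then recorded.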
# An asterisk follows results filed as active; ? = inconclusive; . = not tested or not shown; ! = not confirmed by another sample. Unless noted, calls come from the whole dose curve; as a rule, active = well fitted inhibition curve with a large enough effect; inconclusive = small, poorly fitted or top-dose-only effect, or effect the other way; inactive = flat fitted curve, though single readings scatter.
SMILES,D1 potentiator,Eya2 phos inh,USP2a block,GALK inhibitor,D1 ag,D1 antag
Cc1ccc(-c2cc(C(F)(F)F)n3nc(C(=O)Nc4sc5c(c4C#N)CCC(C)C5)cc3n2)cc1 (stereo not drawn),-6,.,.,.,0,-37*
CCCCn1c(N)c(N(CC(C)C)C(=O)Cn2c(=O)cnc3ccccc32)c(=O)[nH]c1=O,-1,-24%,3%,.,5,-2
Cc1ccc(-c2cc(C(=O)NCc3cnn(C)c3)c3cc(Br)ccc3n2)cc1,-6,-1%,3%,1%,4,-11
Nc1ccc2c(c1)Nc1ccccc1CC2,-7,-2%,-1%,7%,0,-31*
CNC(=O)c1cn(-c2ccccc2)c(=O)c2ccccc12,-11,6%,-2%,2%,0,-73*
O=C1CC(c2ccco2)CC(O)=C1C=Nc1ccc(Br)cc1 (stereo not drawn),-2,-23%,4%,0%,3,.
CCOC(=O)c1cc(-c2ccc(C)cc2)n(CCC(=O)Nc2ccc(C(C)C)cc2)c1C,3,.,.,.,3,11
CC1=NNC(=O)C(CC(=O)Nc2ccc(Cl)c(Cl)c2)C1 (stereo not drawn),-6,3%,2%,0%,3,-36*
COc1ccccc1N1CCN(c2c(CN3CCCC3)c(=O)oc3ccccc23)CC1,-2,.,.,.,0,-5
CCN(CC)c1ccc(/C=C2/C(=O)c3ccc(C(=O)O)cc3C2=O)cc1,0,26%,13%,-1%,261*,-6
Cc1ccccc1OCC(=O)N/N=C/c1c(C)nn(-c2ccccc2)c1Cl,-15,4%,-1%,1%,0,-55*
O=C(CSc1ccccn1)Nc1ccc2ccccc2c1,-3,4%,6%,-4%,1,-8
CC(CCN1CCOCC1)c1ccccc1 (stereo not drawn),-4,3%,1%,6%,1,8
COc1cc(C2C(C#N)=C(N)Oc3cc(O)ccc32)cc2c1OCO2 (stereo not drawn),-6,23%,1%,-4%,10,7
O=C(CSc1ncn[nH]1)Nc1cccc(S(=O)(=O)N2CCCCCC2)c1,-6,9%,0%,0%,9,-36*
CCOc1ccccc1N1CCN(Cc2cn[nH]c2-c2ccc(F)cc2)CC1,4,-17%,-4%,-4%,43*,58
COc1ccc(NC(=O)c2nnn(CC(=O)Nc3cccc(C)c3C)c2N)c(OC)c1,-3,.,.,.,0,3
COC(=O)c1ccc(OCC2c3cc(OC)c(OC)cc3CCN2C(=O)Cc2ccccc2)cc1 (stereo not drawn),1,.,.,.,1,-1
COc1ccc(CCN2CCC(Nc3nc4ccccc4n3Cc3ccc(F)cc3)CC2)cc1,7,-4%,-9%,-1%,112*,-21
CCOCCCn1cc(C(=O)c2cc(Br)ccc2O)cc(C#N)c1=O,-10,5%,2%,0%,21,-36*
O=C(Nc1nnc(-c2cccnc2)s1)c1cccs1,1,-7%,-1%,3%,2,5
O=S(=O)(c1ccc(Cl)cc1)N1CCN(c2nc(-c3cccc(Br)c3)nc3ccccc23)CC1,4,.,.,.,1,-13
Cc1ccc(NC(=O)c2sc3nc[nH]c(=O)c3c2C)cc1Cl,-1,.,.,.,1,1
COc1ccc(N=C(N)SCc2ccccn2)cc1,-10,2%,2%,1%,21,-43*
O=C(CN1C(=O)COc2ccccc21)NCCN1CCOCC1,-9,1%,0%,1%,0,-18
CCCCNC(=O)COC(=O)c1cc(Br)ccc1Cl,-12,-22%,2%,-1%,1,-31*
Cc1nc(-c2ccc(S(=O)(=O)NCc3ccc(N(C)C)cc3)cc2)co1,-4,.,.,.,6,19
Cc1ccc(C(=O)Nc2ccc(C(=O)N/N=C/c3ccccn3)cc2)cc1,-11,5%,1%,7%,2,-38*

# Screening data as filed in PubChem.
